The supplement of paper PMC11732987, “Enantioselective OTUD7B fragment discovery through chemoproteomics screening and high-throughput optimisation” (Communications Chemistry, 2025)

Experiments:
Test in all cases: log2 ratio of Biotin-Ahx-Ub-VS probe labelling (fragment/DMSO); higher = less target engagement (more negative = stronger competition), active = hit call of the paper (q ≤ 0.05, log2 ratio ≤ -1)
Settings in all cases: compound concentration: 200 uM; treatment time: 3 h
USP19 = molecular target: T1, USP19 (UniProt O94966)
T1 sequence (whole entry): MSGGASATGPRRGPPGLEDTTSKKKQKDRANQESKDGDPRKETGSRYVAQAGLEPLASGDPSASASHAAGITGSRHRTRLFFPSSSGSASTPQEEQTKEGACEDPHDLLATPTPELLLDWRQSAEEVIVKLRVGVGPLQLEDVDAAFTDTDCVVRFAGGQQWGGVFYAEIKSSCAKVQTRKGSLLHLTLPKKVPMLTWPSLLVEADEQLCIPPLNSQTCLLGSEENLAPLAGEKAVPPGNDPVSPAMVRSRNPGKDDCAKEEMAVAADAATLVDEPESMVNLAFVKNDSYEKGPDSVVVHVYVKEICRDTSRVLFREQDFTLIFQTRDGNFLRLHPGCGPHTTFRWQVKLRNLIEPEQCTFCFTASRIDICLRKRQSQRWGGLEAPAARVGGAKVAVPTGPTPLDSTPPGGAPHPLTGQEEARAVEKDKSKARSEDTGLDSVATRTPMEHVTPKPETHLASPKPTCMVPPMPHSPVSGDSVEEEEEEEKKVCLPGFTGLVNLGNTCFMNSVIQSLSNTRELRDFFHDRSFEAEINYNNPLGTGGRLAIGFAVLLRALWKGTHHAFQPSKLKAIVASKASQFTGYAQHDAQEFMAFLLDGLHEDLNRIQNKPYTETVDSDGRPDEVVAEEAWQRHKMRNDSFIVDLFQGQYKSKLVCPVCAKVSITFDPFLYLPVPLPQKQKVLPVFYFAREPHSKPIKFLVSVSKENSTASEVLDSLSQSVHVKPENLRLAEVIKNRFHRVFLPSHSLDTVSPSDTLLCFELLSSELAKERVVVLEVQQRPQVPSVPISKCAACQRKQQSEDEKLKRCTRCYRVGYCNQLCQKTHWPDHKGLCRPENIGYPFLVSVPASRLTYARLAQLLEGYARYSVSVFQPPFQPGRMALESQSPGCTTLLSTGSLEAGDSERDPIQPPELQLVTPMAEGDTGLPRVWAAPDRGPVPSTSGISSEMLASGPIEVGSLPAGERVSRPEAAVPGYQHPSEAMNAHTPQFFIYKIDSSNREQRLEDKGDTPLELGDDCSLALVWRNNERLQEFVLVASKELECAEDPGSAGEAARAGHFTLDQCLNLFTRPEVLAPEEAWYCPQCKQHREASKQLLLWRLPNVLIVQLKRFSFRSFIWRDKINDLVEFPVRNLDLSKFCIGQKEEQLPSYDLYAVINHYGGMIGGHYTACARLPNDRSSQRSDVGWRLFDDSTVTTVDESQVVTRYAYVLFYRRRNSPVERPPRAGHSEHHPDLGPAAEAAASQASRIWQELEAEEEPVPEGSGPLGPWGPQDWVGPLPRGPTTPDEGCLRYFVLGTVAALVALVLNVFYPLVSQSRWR
Method in brief: (§1)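 Fragment (200 µM) or vehicle was incubated for 3 h with triplicate HEK293T lysate samples of 495 µg, which were then treated with Biotin-Ahx-Ub-VS at 0.5 µM final for 1 h. Labelled DUBs were enriched on NeutrAvidin, digested with LysC and trypsin, and analysed by diaPASEF LC-MS/MS. Values are average log2 fragment/vehicle ratios from an unpaired t-test on global-median-normalised Spectronaut label-free quantities, using proteins with ≥2 unique peptides.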

USP24 = USP24 (UniProt Q9UPU5)
Method in brief: as §1

USP25 = molecular target: T2, USP25 (UniProt Q9UHP3)
T2 sequence (whole entry): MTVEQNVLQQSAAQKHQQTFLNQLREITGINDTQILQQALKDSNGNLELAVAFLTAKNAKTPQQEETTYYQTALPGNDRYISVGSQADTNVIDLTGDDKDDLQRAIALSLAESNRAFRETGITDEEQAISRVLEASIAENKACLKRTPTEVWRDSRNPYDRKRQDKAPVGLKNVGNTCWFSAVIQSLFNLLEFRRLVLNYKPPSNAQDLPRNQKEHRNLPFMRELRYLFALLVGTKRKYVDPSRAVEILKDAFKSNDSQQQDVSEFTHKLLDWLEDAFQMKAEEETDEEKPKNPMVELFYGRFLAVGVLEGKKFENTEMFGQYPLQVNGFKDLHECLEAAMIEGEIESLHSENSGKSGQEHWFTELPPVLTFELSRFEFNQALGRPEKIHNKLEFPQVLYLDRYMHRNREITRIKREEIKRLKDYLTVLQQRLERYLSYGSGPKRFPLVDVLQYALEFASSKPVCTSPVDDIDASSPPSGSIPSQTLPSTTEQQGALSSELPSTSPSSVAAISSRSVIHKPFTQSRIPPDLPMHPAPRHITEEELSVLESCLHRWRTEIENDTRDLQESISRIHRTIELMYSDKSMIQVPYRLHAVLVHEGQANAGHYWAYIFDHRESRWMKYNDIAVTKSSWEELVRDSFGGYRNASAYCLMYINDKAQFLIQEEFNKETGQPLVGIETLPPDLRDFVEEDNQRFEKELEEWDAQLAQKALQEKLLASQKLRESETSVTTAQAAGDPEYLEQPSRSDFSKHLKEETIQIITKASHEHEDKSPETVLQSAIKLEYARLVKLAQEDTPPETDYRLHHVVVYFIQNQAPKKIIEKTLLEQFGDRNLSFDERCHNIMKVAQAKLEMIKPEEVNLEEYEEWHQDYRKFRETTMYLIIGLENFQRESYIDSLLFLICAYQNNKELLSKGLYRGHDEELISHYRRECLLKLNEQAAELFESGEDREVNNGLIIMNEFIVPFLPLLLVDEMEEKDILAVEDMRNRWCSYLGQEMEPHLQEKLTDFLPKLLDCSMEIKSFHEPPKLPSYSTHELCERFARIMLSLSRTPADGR
Method in brief: as §1

USP28 = molecular target: T3, USP28 (UniProt Q96RU2)
T3 sequence (whole entry): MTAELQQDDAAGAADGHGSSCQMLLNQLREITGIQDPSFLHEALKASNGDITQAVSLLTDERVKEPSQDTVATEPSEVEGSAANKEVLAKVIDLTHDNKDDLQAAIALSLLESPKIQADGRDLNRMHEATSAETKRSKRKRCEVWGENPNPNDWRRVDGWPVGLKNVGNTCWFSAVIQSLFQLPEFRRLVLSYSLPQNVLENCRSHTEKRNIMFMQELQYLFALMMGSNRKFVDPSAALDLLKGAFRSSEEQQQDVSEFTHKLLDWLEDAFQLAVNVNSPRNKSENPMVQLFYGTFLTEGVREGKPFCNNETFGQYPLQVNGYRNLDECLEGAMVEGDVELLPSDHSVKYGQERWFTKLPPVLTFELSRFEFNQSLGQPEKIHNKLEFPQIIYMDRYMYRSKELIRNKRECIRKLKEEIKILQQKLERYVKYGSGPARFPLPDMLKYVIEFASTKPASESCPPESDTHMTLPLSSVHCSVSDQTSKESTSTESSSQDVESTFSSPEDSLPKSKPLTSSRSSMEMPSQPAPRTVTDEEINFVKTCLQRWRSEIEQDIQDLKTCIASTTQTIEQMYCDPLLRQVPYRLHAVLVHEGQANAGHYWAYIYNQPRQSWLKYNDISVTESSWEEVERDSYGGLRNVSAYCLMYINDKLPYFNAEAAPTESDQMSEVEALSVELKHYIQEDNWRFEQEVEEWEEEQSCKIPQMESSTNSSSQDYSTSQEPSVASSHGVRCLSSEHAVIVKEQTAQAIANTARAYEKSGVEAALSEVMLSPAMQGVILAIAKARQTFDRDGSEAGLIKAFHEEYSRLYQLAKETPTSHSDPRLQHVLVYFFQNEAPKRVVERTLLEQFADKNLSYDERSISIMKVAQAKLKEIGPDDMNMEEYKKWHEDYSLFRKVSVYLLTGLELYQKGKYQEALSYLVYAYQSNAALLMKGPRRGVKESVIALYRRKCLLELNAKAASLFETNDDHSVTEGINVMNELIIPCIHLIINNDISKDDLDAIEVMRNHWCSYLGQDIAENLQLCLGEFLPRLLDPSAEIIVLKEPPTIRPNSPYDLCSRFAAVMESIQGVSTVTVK
Method in brief: as §1

Measured: log2 ratio of Biotin-Ahx-Ub-VS probe labelling

Sequence of USP24 (Q9UPU5 whole entry): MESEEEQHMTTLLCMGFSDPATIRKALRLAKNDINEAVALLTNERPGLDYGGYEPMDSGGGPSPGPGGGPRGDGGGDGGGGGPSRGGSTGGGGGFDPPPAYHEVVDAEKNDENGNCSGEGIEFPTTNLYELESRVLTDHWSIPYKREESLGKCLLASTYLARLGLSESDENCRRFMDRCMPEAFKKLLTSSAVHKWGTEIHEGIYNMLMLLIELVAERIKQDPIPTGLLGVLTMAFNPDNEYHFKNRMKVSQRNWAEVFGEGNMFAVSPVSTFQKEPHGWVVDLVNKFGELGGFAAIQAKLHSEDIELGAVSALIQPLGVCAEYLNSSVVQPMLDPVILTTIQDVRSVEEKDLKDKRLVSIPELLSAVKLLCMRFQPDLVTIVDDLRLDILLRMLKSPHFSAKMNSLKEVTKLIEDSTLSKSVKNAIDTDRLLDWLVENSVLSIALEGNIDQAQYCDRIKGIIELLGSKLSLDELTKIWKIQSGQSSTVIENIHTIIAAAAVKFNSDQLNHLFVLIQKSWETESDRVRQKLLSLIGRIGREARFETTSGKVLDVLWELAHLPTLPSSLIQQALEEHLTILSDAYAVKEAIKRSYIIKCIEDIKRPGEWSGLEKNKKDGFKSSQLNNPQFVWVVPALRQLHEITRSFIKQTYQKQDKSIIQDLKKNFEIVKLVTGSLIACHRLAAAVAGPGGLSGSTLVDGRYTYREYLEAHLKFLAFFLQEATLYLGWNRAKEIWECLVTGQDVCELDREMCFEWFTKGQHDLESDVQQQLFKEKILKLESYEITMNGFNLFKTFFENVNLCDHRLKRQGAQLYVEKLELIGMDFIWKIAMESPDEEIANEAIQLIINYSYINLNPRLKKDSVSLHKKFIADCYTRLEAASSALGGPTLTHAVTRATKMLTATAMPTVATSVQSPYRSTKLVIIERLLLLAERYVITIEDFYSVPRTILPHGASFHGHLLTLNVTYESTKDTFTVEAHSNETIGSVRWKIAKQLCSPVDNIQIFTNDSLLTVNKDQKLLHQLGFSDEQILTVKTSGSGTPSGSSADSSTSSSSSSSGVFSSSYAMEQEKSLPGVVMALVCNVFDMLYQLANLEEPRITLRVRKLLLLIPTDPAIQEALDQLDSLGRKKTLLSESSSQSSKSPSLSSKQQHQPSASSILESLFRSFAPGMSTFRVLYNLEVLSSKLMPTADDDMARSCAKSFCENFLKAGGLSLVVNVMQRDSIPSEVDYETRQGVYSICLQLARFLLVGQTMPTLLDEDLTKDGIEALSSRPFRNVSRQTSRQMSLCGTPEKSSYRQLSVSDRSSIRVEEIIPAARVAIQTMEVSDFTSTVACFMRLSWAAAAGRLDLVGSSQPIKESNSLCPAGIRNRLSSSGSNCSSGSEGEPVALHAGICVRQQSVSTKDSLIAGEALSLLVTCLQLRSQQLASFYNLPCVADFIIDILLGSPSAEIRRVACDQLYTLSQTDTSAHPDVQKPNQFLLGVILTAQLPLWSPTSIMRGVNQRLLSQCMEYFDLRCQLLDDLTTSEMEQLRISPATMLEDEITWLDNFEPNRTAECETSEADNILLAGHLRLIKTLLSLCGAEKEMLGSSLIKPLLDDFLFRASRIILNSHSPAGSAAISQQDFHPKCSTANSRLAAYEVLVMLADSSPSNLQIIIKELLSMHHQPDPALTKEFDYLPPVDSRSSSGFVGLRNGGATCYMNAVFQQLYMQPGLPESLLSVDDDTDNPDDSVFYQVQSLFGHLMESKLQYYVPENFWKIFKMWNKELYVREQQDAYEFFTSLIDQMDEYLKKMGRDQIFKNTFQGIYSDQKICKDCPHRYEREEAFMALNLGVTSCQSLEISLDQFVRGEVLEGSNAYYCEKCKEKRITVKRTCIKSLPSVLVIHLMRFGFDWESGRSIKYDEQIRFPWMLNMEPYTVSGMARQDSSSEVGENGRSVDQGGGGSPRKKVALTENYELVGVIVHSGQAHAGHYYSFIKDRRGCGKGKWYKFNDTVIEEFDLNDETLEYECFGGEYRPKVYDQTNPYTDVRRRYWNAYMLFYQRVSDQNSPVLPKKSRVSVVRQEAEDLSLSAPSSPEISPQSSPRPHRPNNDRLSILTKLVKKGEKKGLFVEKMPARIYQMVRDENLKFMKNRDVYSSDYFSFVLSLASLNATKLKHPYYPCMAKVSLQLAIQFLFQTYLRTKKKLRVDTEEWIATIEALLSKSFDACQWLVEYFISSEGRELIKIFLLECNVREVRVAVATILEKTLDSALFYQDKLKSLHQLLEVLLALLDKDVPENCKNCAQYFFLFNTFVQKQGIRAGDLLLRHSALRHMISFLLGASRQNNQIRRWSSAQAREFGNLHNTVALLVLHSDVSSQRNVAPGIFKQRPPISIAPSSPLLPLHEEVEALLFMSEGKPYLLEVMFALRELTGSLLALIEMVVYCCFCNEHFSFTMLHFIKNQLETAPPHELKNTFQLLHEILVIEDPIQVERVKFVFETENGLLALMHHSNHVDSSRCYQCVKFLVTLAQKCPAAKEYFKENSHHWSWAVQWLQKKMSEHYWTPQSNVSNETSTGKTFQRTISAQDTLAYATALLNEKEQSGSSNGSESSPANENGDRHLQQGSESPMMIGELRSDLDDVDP

O=C(CCl)Nc1ccc(F)cc1Cl
inactive: USP19 -0.2 | USP24 -0.832 | USP25 -0.414 | USP28 -0.873
